# Key:
# [1] = biological target: Homeodomain-interacting protein kinase 3 (Homo sapiens) (UniProt Q9H422); conditions: at 10 µM
# [2] = biological target: T1, Serine/threonine-protein kinase haspin (Homo sapiens) (UniProt Q8TF76); conditions: at 1 µM
# T1 sequence (whole entry): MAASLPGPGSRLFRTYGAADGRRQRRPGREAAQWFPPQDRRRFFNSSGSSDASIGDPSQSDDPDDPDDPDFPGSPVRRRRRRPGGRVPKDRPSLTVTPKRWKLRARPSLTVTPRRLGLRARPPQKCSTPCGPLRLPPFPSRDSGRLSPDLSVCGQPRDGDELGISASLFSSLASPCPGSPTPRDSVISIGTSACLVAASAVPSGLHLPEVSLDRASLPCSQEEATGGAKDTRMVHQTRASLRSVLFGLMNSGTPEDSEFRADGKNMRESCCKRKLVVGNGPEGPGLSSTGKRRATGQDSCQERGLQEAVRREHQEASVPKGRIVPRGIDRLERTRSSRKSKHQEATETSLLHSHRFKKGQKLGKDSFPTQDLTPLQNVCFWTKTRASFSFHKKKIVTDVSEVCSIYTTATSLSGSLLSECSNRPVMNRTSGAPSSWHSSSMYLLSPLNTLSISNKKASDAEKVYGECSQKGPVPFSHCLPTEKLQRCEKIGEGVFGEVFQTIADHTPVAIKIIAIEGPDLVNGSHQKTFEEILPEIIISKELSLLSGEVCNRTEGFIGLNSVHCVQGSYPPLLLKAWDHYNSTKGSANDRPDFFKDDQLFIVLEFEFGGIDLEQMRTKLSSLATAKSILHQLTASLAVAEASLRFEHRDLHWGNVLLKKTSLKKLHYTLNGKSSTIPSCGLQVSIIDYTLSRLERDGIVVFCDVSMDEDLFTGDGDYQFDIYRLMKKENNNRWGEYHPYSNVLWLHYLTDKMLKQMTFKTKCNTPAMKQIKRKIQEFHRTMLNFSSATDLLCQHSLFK
# [3] = biological target: T1, Serine/threonine-protein kinase haspin (Homo sapiens); conditions: at 10 µM
# [4] = biological target: Tyrosine-protein kinase HCK (Homo sapiens) (UniProt P08631); conditions: at 1 µM
# [5] = biological target: Tyrosine-protein kinase HCK (Homo sapiens) (UniProt P08631); conditions: at 10 µM
# [6] = biological target: Tyrosine-protein kinase HCK (Homo sapiens) (UniProt P08631); conditions: at 1 µM; remark: listed apart in the source
# [7] = biological target: Tyrosine-protein kinase HCK (Homo sapiens) (UniProt P08631); conditions: at 10 µM; remark: listed apart in the source
# [8] = biological target: Insulin-like growth factor 1 receptor (Homo sapiens) (UniProt P08069); conditions: at 1 µM
# [9] = biological target: Insulin-like growth factor 1 receptor (Homo sapiens) (UniProt P08069); conditions: at 10 µM
# [10] = biological target: T2, Protein kinase C zeta type (Homo sapiens) (UniProt Q05513); conditions: at 10 µM
# T2 sequence (whole entry): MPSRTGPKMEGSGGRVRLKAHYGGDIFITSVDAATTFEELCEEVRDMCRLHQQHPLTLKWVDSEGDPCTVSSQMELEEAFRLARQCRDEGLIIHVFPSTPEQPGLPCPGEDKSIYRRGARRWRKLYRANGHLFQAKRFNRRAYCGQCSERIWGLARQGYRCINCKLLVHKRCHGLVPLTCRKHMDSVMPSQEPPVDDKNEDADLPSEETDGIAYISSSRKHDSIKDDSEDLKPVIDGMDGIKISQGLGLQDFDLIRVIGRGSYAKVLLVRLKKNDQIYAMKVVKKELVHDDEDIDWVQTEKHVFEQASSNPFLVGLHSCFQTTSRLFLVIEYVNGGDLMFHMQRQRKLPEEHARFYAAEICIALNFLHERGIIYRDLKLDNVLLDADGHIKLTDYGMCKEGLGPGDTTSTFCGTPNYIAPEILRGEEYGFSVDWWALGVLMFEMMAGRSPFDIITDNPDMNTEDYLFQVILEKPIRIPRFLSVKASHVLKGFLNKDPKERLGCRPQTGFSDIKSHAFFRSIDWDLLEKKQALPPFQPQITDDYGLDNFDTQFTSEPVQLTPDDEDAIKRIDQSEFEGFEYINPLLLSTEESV
# Chain of Insulin-like growth factor 1 receptor (Homo sapiens) (P08069 31-736 limits assumed): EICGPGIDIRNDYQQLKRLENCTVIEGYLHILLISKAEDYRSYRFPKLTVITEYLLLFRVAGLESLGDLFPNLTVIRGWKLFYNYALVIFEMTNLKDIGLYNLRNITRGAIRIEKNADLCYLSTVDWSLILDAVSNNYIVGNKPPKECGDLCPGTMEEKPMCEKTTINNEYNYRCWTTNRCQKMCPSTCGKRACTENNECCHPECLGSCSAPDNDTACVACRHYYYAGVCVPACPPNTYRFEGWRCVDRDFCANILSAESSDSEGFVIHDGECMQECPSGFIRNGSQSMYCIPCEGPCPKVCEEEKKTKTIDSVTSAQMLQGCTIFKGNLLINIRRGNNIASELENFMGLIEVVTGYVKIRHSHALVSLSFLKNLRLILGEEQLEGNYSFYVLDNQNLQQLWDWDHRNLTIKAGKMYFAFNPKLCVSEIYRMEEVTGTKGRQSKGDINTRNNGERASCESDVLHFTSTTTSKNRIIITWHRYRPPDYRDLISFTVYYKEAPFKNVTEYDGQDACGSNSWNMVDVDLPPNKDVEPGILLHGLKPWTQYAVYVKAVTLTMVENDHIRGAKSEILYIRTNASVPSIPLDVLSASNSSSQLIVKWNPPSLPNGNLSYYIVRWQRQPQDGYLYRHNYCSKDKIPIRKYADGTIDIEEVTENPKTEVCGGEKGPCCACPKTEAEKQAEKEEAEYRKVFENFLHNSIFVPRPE
# Chain of Insulin-like growth factor 1 receptor (Homo sapiens) (P08069 741-1367 limits assumed): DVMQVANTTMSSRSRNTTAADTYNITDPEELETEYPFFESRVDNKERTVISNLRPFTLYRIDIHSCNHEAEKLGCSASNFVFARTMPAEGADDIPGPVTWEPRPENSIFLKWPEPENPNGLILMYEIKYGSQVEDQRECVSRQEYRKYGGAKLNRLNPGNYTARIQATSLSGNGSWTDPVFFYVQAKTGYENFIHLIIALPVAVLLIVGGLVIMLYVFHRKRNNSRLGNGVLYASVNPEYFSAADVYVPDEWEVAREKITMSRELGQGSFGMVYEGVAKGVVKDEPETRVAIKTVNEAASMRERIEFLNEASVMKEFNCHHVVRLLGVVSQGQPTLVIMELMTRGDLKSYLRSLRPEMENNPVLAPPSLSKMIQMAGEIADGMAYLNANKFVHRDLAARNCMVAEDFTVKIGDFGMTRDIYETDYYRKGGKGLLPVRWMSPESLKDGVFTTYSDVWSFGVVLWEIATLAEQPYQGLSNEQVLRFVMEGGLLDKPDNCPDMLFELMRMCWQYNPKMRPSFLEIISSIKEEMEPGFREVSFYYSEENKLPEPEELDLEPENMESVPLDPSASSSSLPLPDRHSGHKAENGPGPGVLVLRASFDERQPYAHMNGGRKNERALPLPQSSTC
# Chain of Homeodomain-interacting protein kinase 3 (Homo sapiens) (Q9H422 whole entry, looked up): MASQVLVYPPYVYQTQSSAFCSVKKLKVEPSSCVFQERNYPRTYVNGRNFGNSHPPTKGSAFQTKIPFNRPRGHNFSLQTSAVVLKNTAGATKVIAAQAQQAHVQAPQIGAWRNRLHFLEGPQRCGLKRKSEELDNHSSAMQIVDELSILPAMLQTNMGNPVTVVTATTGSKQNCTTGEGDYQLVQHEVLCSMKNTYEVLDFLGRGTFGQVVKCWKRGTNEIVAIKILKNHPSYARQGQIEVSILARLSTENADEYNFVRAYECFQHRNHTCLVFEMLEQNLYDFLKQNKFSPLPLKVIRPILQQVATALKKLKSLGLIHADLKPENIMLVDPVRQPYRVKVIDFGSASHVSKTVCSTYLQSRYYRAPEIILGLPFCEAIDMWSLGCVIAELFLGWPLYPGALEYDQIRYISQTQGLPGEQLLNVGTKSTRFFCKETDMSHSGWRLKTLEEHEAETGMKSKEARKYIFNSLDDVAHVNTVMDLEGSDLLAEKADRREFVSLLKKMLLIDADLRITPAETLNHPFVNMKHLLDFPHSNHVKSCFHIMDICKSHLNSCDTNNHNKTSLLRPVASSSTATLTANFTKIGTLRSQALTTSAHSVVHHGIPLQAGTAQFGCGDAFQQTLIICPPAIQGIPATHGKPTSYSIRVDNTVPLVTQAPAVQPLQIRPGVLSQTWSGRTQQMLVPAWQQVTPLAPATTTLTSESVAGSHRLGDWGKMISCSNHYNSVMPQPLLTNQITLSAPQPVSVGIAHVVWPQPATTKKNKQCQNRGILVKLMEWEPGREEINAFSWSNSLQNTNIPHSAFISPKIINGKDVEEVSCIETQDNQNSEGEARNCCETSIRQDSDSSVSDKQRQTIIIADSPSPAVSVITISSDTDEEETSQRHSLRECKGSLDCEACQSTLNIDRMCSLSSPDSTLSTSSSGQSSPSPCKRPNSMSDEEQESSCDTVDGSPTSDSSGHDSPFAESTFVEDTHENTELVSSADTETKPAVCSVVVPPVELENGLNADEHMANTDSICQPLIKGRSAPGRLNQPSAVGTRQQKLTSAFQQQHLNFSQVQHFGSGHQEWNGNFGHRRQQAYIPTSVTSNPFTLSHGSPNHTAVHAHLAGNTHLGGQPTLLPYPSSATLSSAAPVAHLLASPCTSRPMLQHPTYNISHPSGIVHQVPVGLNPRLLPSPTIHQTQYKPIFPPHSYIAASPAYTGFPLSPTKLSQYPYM
# Chain of Tyrosine-protein kinase HCK (Homo sapiens) (P08631 2-526 limits assumed): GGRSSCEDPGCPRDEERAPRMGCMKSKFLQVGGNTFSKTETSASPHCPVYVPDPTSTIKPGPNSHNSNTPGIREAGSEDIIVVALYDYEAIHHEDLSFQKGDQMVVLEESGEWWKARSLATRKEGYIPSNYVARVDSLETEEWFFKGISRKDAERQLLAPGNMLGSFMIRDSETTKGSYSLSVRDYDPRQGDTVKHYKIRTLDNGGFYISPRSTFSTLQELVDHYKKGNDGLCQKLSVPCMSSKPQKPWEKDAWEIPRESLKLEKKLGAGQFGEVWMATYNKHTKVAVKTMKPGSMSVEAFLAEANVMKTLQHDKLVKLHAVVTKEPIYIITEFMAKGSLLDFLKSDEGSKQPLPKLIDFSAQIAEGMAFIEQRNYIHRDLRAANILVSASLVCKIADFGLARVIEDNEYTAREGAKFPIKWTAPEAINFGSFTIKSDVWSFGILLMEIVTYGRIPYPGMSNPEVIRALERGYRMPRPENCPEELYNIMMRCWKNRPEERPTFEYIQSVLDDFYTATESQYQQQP
Compound,residual activity [1] [%],residual activity [2] [%],residual activity [3] [%],residual activity [4] [%],residual activity [5] [%],residual activity [6] [%],residual activity [7] [%],residual activity [8] [%],residual activity [9] [%],residual activity [10] [%]
CCCC(=O)Oc1ccc2[nH]c(C(=O)c3cc4ccccc4[nH]3)cc2c1,98,106,99,70,36,98,94,143,106,
O=C(O)/C=C/c1cc(Br)c(Br)c(Br)c1Br,54,79,71,59,48,107,106,,,88
CC(C)c1nn(-c2c(Cl)cccc2Cl)c2nc(Cc3ccc(OCCO)cc3)[nH]c(=O)c12,103,97,56,75,56,98,86,135,103,93
COc1cc2nccc(Oc3ccc(NC(=S)NC(=O)c4ccccc4C)cc3)c2cc1OC,101,80,35,7,1,11,3,120,148,
O=C1NC(=O)c2c1c1c3ccccc3[nH]c1n1cncc21,42,8,18,54,39,38,35,9,14,
O=C1Nc2ccc(Cl)cc2/C1=C/c1cc(Cl)c(O)c(Cl)c1,46,12,1,61,15,86,53,126,,
CN(C)S(=O)(=O)c1ccc2c(c1)/C(=C/c1cc3c([nH]1)CCCC3)C(=O)N2,86,127,,10,10,73,74,,134,
COc1ccc2c(c1)c(C1=C(c3c[nH]c4ccccc34)C(=O)NC1=O)cn2CCCN(C)C,22,98,56,65,53,98,72,134,104,27
NC(=O)Nc1sc(-c2ccc(F)cc2)cc1C(N)=O,90,63,51,24,6,37,7,82,32,100
O=C1C(Cl)=C(N2C(=O)CCC2=O)C(=O)c2ccccc21,86,96,,71,63,91,,93,130,
CCCCc1c(-c2ccc(OC)cc2)[nH]c2nccnc12,110,77,27,60,24,75,81,109,136,103
O=S(=O)(c1cccc2cnccc12)N1CCCNCC1,,60,8,,,,,,,
O=c1cc(N2CCOCC2)oc2c1ccc1ccccc12,21,74,26,85,77,101,110,,,91
O=C(c1cc2cc(O)ccc2[nH]1)c1cc2cc(O)ccc2[nH]1,25,39,7,23,5,8,3,65,63,
COc1ccc(Cl)cc1NC(=O)Nc1cc(C)nc2ccccc12,98,,,93,53,100,98,147,,
O=C(CCCc1ccc(-c2ccccc2F)cc1)Nc1ccc(O)cc1,98,,98,96,62,106,89,104,100,
c1ccc(-c2cnc(Nc3ccc(OCCN4CCCC4)cc3)s2)cc1,31,77,51,57,24,71,11,119,108,109
N#C/C(=C1/Nc2ccccc2S1)c1ccnc(NCCc2cccnc2)n1,21,36,-2,60,26,88,68,143,72,
N#Cc1c(NC(=O)c2cccc3ccccc23)sc2c1CCCC2,99,82,64,63,55,,,136,128,100
Oc1cccc(-c2nc(N3CCOCC3)c3oc4ncccc4c3n2)c1,59,76,32,,68,,,131,,
CC(C)(C)c1nc2c3ccc(F)cc3c3c(=O)[nH]ccc3c2[nH]1,45,74,34,49,31,68,60,119,,
CC(C)[C@H](CO)Nc1nc(Nc2cc(N)cc(Cl)c2)c2ncn(C(C)C)c2n1,73,57,20,27,5,50,9,118,92,
CC(C)N(CCC(=O)c1ccc2ccccc2c1)Cc1ccccc1,100,81,66,79,64,,,,,
CC(C)(C)n1nc(Cc2cccc3ccccc23)c2c(N)ncnc21,97,79,16,32,3,43,,142,96,116
O=c1cc(N2CCNCC2)oc2c(-c3ccccc3)cccc12,99,83,38,79,66,,95,,149,
CCN(CC)CCNC(=O)c1c(C)[nH]c(/C=C2\C(=O)Nc3ccc(Cl)cc32)c1C,-5,43,12,13,3,9,0,135,13,

# Source: ChEMBL document CHEMBL2218924, “A broad activity screen in support of a chemogenomic map for kinase signalling research and drug discovery” (Biochem J, 2013)
